For the assay, the target named is histone methyltransferase SET domain containing 2 (SETD2) (Homo sapiens, UniProt Q9BYW2). In words: primary screen, binary call; higher = more effect of the substance. The protocol:
The Chemiluminescence assay evaluates SETD2 specific tri -methylation activity towards histone H3K36. The kit consist s of recombinant SETD2, S-adenosylmethionine and a specific H3K36me3 antibody and was performed according to the manufacturer’s protocol (Catalo g- No. 52060, https://bpsbioscience.com/setd2 -chemiluminescent-assay-kit-52060). Values were blank corrected and normalized . Enzymatic activities were calculated relative to the positive control of the kit (full enzymatic activity) and to the known SET doma in inhibitor Sinefungin28 used as negative control (complete enzymatic activity inhibition). Compounds used were diluted in DMSO.
Chain of histone methyltransferase SET domain containing 2 (SETD2) (Q9BYW2 whole entry, looked up, the tested form may be a part): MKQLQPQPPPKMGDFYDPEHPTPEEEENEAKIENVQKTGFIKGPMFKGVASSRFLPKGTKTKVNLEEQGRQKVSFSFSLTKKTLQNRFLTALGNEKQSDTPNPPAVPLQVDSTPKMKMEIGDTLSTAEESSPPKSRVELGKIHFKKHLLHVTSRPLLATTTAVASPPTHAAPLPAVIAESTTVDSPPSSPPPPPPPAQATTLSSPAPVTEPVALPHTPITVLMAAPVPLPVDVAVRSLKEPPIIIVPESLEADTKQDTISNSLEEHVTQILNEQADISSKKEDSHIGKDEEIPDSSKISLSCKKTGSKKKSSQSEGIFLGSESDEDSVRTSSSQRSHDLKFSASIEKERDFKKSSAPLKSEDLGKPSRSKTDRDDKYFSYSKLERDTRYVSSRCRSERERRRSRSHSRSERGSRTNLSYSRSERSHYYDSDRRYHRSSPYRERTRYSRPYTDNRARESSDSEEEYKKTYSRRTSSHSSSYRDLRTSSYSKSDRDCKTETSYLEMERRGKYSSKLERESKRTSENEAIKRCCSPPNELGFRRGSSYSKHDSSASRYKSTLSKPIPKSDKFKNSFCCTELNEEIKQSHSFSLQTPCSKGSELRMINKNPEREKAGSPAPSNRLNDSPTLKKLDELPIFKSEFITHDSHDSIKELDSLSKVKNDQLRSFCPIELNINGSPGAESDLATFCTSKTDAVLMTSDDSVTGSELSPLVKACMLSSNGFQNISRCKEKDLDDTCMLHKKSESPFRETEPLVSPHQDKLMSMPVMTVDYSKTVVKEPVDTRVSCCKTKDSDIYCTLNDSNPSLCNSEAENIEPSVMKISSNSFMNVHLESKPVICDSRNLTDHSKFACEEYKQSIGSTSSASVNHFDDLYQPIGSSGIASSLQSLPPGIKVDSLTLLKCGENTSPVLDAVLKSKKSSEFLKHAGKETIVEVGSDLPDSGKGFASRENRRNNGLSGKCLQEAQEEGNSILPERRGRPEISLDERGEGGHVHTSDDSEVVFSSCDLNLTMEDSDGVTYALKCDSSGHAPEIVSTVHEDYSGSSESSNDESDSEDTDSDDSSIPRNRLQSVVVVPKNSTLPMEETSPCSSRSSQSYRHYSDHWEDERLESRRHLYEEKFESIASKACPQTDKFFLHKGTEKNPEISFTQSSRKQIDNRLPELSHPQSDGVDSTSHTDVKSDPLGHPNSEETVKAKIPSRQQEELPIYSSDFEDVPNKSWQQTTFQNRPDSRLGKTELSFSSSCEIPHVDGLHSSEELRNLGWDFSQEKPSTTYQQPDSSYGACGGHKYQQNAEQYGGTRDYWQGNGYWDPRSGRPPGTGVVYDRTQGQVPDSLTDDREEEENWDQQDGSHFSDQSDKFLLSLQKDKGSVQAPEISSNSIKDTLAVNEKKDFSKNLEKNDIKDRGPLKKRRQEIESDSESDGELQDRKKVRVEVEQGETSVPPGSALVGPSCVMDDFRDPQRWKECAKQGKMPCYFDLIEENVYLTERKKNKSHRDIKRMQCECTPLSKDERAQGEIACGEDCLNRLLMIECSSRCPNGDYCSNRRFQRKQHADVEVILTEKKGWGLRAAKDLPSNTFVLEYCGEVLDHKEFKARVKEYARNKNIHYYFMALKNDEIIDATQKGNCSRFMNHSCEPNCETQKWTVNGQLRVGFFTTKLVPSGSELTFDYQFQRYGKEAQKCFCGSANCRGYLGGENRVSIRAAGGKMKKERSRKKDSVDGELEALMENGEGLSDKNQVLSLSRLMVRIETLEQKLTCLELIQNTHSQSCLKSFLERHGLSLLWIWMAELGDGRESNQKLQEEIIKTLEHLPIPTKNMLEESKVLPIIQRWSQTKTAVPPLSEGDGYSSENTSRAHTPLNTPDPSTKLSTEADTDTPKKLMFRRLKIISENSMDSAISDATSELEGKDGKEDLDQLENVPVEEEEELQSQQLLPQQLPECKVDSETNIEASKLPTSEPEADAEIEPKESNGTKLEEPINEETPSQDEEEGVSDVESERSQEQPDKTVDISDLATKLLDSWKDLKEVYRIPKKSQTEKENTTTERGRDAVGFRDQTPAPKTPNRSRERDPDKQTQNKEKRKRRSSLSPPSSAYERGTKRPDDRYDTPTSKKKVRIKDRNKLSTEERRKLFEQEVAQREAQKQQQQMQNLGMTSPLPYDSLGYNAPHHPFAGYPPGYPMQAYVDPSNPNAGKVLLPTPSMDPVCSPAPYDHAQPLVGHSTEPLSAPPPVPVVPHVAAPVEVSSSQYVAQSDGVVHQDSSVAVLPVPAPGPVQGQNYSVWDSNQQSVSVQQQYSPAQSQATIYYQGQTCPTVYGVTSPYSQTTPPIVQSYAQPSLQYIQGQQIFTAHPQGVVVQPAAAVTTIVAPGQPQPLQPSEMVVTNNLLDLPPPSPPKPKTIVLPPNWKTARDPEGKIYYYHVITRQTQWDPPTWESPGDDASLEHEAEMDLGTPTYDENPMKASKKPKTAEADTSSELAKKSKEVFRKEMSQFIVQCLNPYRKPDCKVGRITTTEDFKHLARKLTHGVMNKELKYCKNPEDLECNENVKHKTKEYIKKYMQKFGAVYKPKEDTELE
Regarding `Cn1c(CO)nc2ccccc21`, the SETD2 was 0 (inactive). Then `NC1CCc2ccccc21` (centres unmarked), with 0 (inactive); and `O=C(Nc1ccccc1)C1CC1`, with 0 (inactive). For `CCn1cnc2ccccc21`, the SETD2 is 0 (inactive). Then `O=C(NC1CC1)c1ccccc1O`, with 0 (inactive); and `COc1ccc(CN2CCNCC2)cc1F`, with 0 (inactive); and `O=C(O)c1ccc(CN2CCOCC2)cc1`, with 0 (inactive).

Regarding `Oc1ccc(-n2cncn2)cc1`, the SETD2 is 0 (inactive). In the case of `COc1ccccc1N1CCNCC1`, the SETD2 was 0 (inactive). Then `Oc1ccccc1N1CCCCC1`, with 0 (inactive); and `N[C@H]1c2ccccc2C[C@H]1CO`, with 0 (inactive).

(Values after PMC8159961, “Exploring protein hotspots by optimized fragment pharmacophores” (Nature Communications, 2021).)
